PAFAH2 FP inh – inhibitors of human PAFAH2 | AID 492956 | recombinant PAFAH2, FP-rhodamine activity probe, fluorescence polarization | inhibition, % at 3.39 µM | 340,000 compounds, 0.99% hits | Q99487;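 active means inhibition above the mean over all tested compounds plus 3 SD, cut at about 30% in these data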;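 further: inhibitors block probe labeling of enzyme so polarization drops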
PP1 inh – blocks human PP1-alpha phosphatase, a PP5 counter-screen; 320,000 compounds, 0.9% hits; P62136; purified PP1alpha, OMFP fluorescence; inhibition, % at 6.7 µM;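 active means inhibition above the mean inhibition of all tested compounds plus 3 SD, computed separately for each screening campaign, cut at about 15% in these data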
PAFAH1B3 FP inh – inhibitors of human PAFAH1B3; recombinant PAFAH1B3, FP-rhodamine probe, fluorescence polarization; inhibition, % at 3.39 µM; 340,000 compounds, 0.28% hits; AID 492972;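 active means inhibition above the screen-wide average of all tested compounds plus 3 SD, cut at about 25% in these data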
pPAFAH inh – pPAFAH (human) enzyme inhibition; Q13093; recombinant pPAFAH, FP-rhodamine probe fluorescence polarization; inhibition, % at 3.39 µM; 330,000 compounds, 1.5% hits; AID 463082;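 active means inhibition above the mean inhibition across the screen plus 3 SD, cut at about 25% in these data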;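 further: inhibitors block binding of the rhodamine activity-based probe so polarization drops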
PAFAH1B2 inh – inhibitors of human PAFAH1B2; P68402; recombinant PAFAH1B2, FP-rhodamine activity probe, fluorescence polarization; inhibition, % at 3.39 µM; 340,000 compounds, 1.2% hits; AID 492953;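 active means inhibition above the mean of all tested compounds plus 3 SD, cut at about 24% in these data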
PP5 primary – PP5 (human) phosphatase inhibition. P53041. purified PP5c, OMFP substrate fluorescence. inhibition, % at 6.7 µM. 320,000 compounds, 0.18% hits. AID 1987;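 active means inhibition above the campaign's mean inhibition across all tested compounds plus 3 SD, cut at about 9.5% in these data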
Target sequence (P53041 whole entry, looked up): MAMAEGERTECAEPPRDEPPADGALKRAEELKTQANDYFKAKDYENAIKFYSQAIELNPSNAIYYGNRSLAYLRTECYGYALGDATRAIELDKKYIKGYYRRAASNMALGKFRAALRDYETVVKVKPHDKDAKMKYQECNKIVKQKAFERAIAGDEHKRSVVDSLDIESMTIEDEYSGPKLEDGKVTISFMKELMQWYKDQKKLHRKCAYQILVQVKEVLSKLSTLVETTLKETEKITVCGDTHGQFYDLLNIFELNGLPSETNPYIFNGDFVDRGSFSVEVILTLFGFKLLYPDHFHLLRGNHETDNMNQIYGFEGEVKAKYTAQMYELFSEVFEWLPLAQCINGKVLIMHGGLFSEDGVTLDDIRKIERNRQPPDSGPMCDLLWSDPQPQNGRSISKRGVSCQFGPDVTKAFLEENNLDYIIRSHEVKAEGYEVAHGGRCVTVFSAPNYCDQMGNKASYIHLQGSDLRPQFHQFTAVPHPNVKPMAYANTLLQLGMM
PAFAH2 confirm – confirmation of human PAFAH2 inhibitors; shares compounds with PAFAH2 FP inh; recombinant PAFAH2, FP-rhodamine activity probe, fluorescence polarization; inhibition, % at 3.39 µM; 2,300 compounds, 65% hits; AID 493030;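 active means mean inhibition over three repeats above a set limit taken from the earlier primary screen, cut at about 30% in these data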;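 further: inhibitor blocks binding of rhodamine activity probe so polarization falls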
Large screens that a line does not name were inactive (follow-up assays come after a bar, where shown). The list is not random: actives were taken first. Their share in the collection is about 3.4%.

CC(=O)Nc1cccc(C(=O)OCC(=O)Nc2ccc(Cl)cn2)c1	PAFAH2 FP inh 43.5 | PAFAH2 confirm 33.2
COc1cc(OC)c(N(C)C(=O)c2cc3c(s2)-c2ccccc2S(=O)(=O)C3)cc1Cl	PAFAH2 FP inh 31 | PAFAH2 confirm inactive
CCCCSCCCNC(=O)CCCN1C(=O)c2ccccc2Sc2ncccc21	none
O=C1OC2(CCCCC2)OC(=O)C1=CNc1nc2ccccc2s1	PAFAH2 FP inh 41.1 | PAFAH2 confirm inactive
CCOc1ccc(S(=O)(=O)N(C)CC(=O)NCc2ccccn2)cc1Cl	none
Cc1cc([N+](=O)[O-])nn1Cc1ccc(C(=O)N/N=C/c2ccc(F)cc2)cc1	none
O=C(COC(=O)c1ccc(NS(=O)(=O)c2cccs2)cc1O)NC1CCCCC1	PAFAH2 FP inh 34 | PAFAH2 confirm inactive
Cc1sc(N2CCN(S(=O)(=O)c3ccc4c(c3)NC(=O)CO4)CC2)nc1-c1ccccc1	none
CC(=O)Nc1cccc(C(=O)OCC(=O)NC(C)c2ccc(F)cc2)c1 (stereo unspecified)	PAFAH2 FP inh 46.3 | PAFAH2 confirm 36.0
COc1cc(C(=O)OCC(=O)NCCC2=CCCCC2)ccc1OCC(C)C	PAFAH2 FP inh 41.3 | PAFAH2 confirm 42.8
C/C(=N\NC(=O)c1ccc(Cl)c(Cl)c1)c1ccc(Br)s1	none
O=C(Nc1ccc(-c2csc(Nc3ccccc3)n2)cc1)c1cc([N+](=O)[O-])cc(C(F)(F)F)c1	PAFAH2 FP inh 50 | PAFAH2 confirm inactive
CN(C)S(=O)(=O)c1cccc(NC(=O)COC(=O)/C=C/c2ccc([N+](=O)[O-])cc2)c1	PAFAH2 FP inh 34 | PAFAH2 confirm inactive
CC(=O)Nc1ccc(C(=O)OCC(=O)NCCC2=CCCCC2)cc1	PAFAH2 FP inh 66 (no result: PP1 inh, pPAFAH inh, PP5 primary) | PAFAH2 confirm 61
COc1ccc(S(=O)(=O)N2CCOCC2)cc1NC(=O)Cc1ccccc1Cl	PAFAH2 FP inh 60 | PAFAH2 confirm 55
CCN(CC)CC(C)(C)C(=O)/C=C/c1ccc(/C=C/C(=O)C(C)(C)CN(CC)CC)cc1	none (no result: PP1 inh, pPAFAH inh, PP5 primary)
Oc1ccc(CN2CCCCC2)c2cccnc12	none
O=C(NC(=S)NCCCN1CCOCC1)c1cccc2ccccc12	none
CCSC1=N/C(=C\c2ccc(C(=O)O)cc2)C(=O)S1	PAFAH2 FP inh 31 | PAFAH2 confirm inactive
O=C(COC(=O)c1cccs1)NC1CCCC1	PAFAH2 FP inh 81 | PAFAH2 confirm 74
Cc1ccsc1C(=O)OCC(=O)N(C)C1CCCCC1	PAFAH2 FP inh 36 (no result: PP1 inh, PP5 primary) | PAFAH2 confirm inactive
CC1CCN(C(=O)c2[nH]cnc2C(=O)N[C@@H](C)c2ccccc2)CC1	none
COC(=O)[C@H](Cc1ccccc1)NC(=O)NCc1ccccc1	none
CCOc1cc(/C=C2\N=C(SC)SC2=O)cc([N+](=O)[O-])c1OC(C)=O	none
CCCNC(=O)c1ccc2c(=O)c(O)c(-c3ccc(OC)cc3)[nH]c2c1	none
O=C(COC(=O)CCC(NC(=O)OCc1ccccc1)C(=O)OCC(=O)Nc1ccccc1)Nc1ccccc1 (stereo unspecified)	PAFAH2 FP inh 70 | PAFAH2 confirm 84
Cc1nnc(SCC2=C(C(=O)O)N3C(=O)C(NC(=O)Cc4ccccc4)C3SC2)s1 (stereo unspecified)	PAFAH2 FP inh 79 | PAFAH2 confirm 65
Cc1cccc(-n2c(Cc3cc(=O)[nH]c(=O)[nH]3)nnc2SCC(=O)N2CCc3ccccc32)c1	none
CCCCCCCCCCC[C@@H](C[C@@H]1OC(=O)[C@H]1CCCCCC)OC(=O)[C@H](CC(C)C)NC=O	PAFAH2 FP inh 80, pPAFAH inh 93 | PAFAH2 confirm 79
Cc1csc(NC(=O)c2cc(C)nc3ccccc23)n1	none
O=C(COC(=O)CNC(=O)c1ccccc1F)Nc1ccc2c(c1)OCCO2	none
CC1CCCN(C(=O)COC(=O)c2ccc3[nH]c4c(c3c2)CCCC4)C1 (stereo unspecified)	PAFAH2 FP inh 41 | PAFAH2 confirm inactive
Cc1ccc(S(=O)(=O)N(C)c2ccc(OC(=O)c3cccs3)cc2)cc1C	PAFAH2 FP inh 34 | PAFAH2 confirm inactive
O=C(COC(=O)c1cc2ccccc2cc1O)NC1CCCCC1	PAFAH2 FP inh 47.7 (no result: PP1 inh, PP5 primary) | PAFAH2 confirm 33.4
